LmPK inh = inhibitors of Leishmania mexicana pyruvate kinase; Q27686; purified LmPK, Kinase-Glo ATP luminescence, 1 h; Potency, µM (highest dose often 57.5 µM), most hits filed as inhibitors; hit rate 0.37% among 290,000
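qHTS format; LmPK 0.1 nM; substrates PEP 0.5 mM and ADP 0.1 mM. One-hour room-temperature incubation, then coupled luciferase luminescence; 0.5 nM enzyme wells mark activation.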
Sm TGR inh = inhibitors of Schistosoma mansoni thioredoxin glutathione reductase; Q962Y6; purified TGR, DTNB reduction, TNB absorbance 405 nm; Potency, µM (series often up to 114 µM), actives largely listed as inhibitors; hit rate 3% among 360,000; note: nearly all actives have a fitted effect of over 60% in size
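Kinetic colorimetric format: TGR-catalysed, NADPH-driven DTNB reduction monitored via TNB absorbance. Enzyme dispensed at 20 nM; compound exposure 15 min at room temperature before reaction start.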
Cycloheximide cs = counter-screen hit for Shiga toxin inhibitors, cycloheximide. cell reporter, cycloheximide protein synthesis inhibition counterscreen. max response, %. hit rate 12% among 300,000. AID 2314; in the data active = max response mostly above about 13%, no sharp cut-off; inactive = mostly below about 14%; note: read at 38.3 µM for the half of the compounds with a filed dose
Shiga inhibitor = blocks Shiga toxin action in Vero cells; Vero cells, Shiga toxin protein synthesis inhibition reporter; inhibition, % at 38.7 µM; hit rate 9.2% among 290,000; in the data active = inhibition mostly above about 28%, no sharp cut-off; inactive = mostly below about 43%
FBPA Giardia inh = Giardia lamblia aldolase inhibition | A8B2U2 | purified Giardia FBPA | Potency, µM (doses to about 59.6 µM), usual class: inhibitors | hit rate 0.71% among 290,000 | AID 2451; note: nearly all actives have a fitted effect of over 55% in size
Target sequence (A8B2U2 whole entry, looked up): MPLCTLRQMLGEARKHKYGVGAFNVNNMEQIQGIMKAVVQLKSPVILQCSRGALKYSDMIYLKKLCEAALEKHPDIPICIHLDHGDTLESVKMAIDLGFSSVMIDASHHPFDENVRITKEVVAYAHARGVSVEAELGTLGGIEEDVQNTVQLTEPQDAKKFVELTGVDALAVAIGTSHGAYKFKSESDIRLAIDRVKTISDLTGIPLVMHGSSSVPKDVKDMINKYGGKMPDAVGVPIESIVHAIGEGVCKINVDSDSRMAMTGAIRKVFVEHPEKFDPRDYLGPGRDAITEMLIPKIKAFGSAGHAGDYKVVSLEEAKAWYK
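Giardia FBPA (40 nM reagent) was preincubated 10 min at RT with compound (up to 57.5 uM final), then substrate plus GAPDH/TPI/NAD/arsenate coupling system with diaphorase/resazurin was added; resorufin fluorescence (525/598 nm) was read after 20 min.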
TbPYK inhibitor = blocks Trypanosoma brucei pyruvate kinase | Q57TT1 | TbPYK enzyme, Kinase-Glo Plus ATP luminescence, 45 min | Potency, µM (doses to about 76.8 µM), hits mostly inhibitors | hit rate 0.12% among 410,000 | AID 624173; note: nearly all actives have a fitted effect of over 50% in size
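Screened from lowest to highest concentration, compounds were pinned into TbPYK/substrate mixtures, and ADP (130 uM final) was added. Plates sat at room temperature for 45 min prior to Kinase-Glo Plus detection by luminescence.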
Hits are given with their value; . = inactive; ? = inconclusive; / = no result given; + = active, no number; ! = a repeat was not active; [ ] = dose if it differs, or a comment. The full list was thinned out, with hits kept by preference. Unless noted, calls come from the whole dose curve; as a rule, active = well fitted curve in the direction sought with a large enough effect; inconclusive = small, poorly fitted or top-dose-only effect, or another doubt; inactive = no such curve, though single readings can be large; an effect the other way counts as inactive or inconclusive.

SMILES	LmPK inh	Sm TGR inh	Cycloheximide cs	Shiga inhibitor	FBPA Giardia inh	TbPYK inhibitor
Cc1ccc(NC(=O)Cn2cc(S(=O)(=O)c3ccccc3)c(=O)c3cc4c(cc32)OCO4)cc1	/	.	/	/	/	.
Cc1ccc(-n2nnnc2C(Cl)(Cl)c2nnnn2-c2ccc(C)cc2)cc1	.	17.8µM	.	.	.	?
C=C[C@@]1(C)CC[C@H]2C(=CC[C@@H]3[C@]2(C)CCC[C@@]3(C)C(=O)O)C1	/	/	.	.	.	/
COc1ccc(NC(=S)N2CCc3ccccc32)cc1OC	.	.	40.2	90.3	/	.
C=CCN(CC=C)C(=O)CN1C(=O)NC(c2ccccc2)(c2ccccc2)C1=O	.	.	.	.	/	.
Cc1cc(C)c2nc3sc(C(=O)N4CCOCC4)c(N)c3cc2c1	.	.	28.6	100.9	?	.
S=C(Nc1ccccc1)N1CCc2ccccc21	.	.	13.8	/	.	.
CCOC(=O)c1c(NC(=O)c2cc(-c3ccc(Br)cc3)on2)sc(C(C)=O)c1C	/	.	/	/	/	.
COc1ccc2nc(-n3c(C)ccc3C)sc2c1	.	.	22.4	77.4	.	.
CCOC(=O)Cc1ccc(NCc2ccc(Cl)cc2)cc1	.	.	.	.	?	.
O=C(NCc1ccccc1)C1(C(F)(F)F)C/C(=C\Cc2ccccc2)CCCO1 (configuration not stated)	/	/	.	.	.	/
O=C(NC(=S)NCc1ccco1)c1cccc(Cl)c1	.	?	.	.	/	/
Cc1cccc(NC(=O)c2ccc([N+](=O)[O-])s2)n1	.	.	60.6	61.4	.	.
CCC/C(=N\NC(=O)CNC(=O)/C=C/c1ccco1)c1ccccc1	.	.	13	.	.	.
Cc1ccc2[nH]c3c(=O)n4c(nc3c2c1)SCC4	.	.	24	.	.	.
CC(=O)Nc1ccc(NC(=S)Nc2ccc(Br)cc2)cc1	.	?	.	.	.	.
O=[N+]([O-])c1ccc(NN=Cc2cccc([N+](=O)[O-])c2)cc1	/	/	/	/	/	.
CCOC(=O)c1cc(-c2ccccc2)sc1NC(=O)c1ccc(OC)cc1	.	.	.	.	.	.
COc1ccc(-c2nc(CSc3nc4ncccc4[nH]3)c(C)o2)cc1OC	/	.	/	/	/	.
Cc1ccc(-n2c(Cc3ccccc3)nnc2SCc2nc(-c3cccs3)no2)cc1C	/	.	/	/	/	.
CCOc1ccccc1OCCCCOc1ccccc1F	.	.	.	.	.	.
CC(=O)Oc1c(-c2ccc(Br)o2)oc2ccccc2c1=O	.	?	12.8	.	.	.
Cc1cc(C)cc(NC(=O)CCc2c(C)nn(-c3ccc(N4CCCC4)nn3)c2C)c1	/	.	/	/	/	.
O=C(NCc1ccc(Cl)cc1)c1cnc2sc(N3CCOCC3)nn2c1=O	/	.	/	/	/	.
O=[N+]([O-])c1ccccc1S(=O)(=O)Nc1ccc(-c2ccc3nncn3n2)cc1	/	.	/	/	/	.
SMILES	LmPK inh	Sm TGR inh	Cycloheximide cs	Shiga inhibitor	FBPA Giardia inh	TbPYK inhibitor
Cc1cc2c(s1)c1cnn(Cc3ccc(C(F)(F)F)cc3F)c(=O)c1n2C	/	/	.	.	/	/
CC(C)Cc1nnc(NC(=O)C2CCCC2)s1	.	.	24	.	.	.
Cn1c(=O)n(-c2ccc(C(C)(C)C#N)cc2)c2c3cc(-c4cnc5ccccc5c4)ccc3ncc21	/	/	/	/	/	.
CC[C@]1(O)C[C@@H]2CN(CCc3c([nH]c4ccccc34)[C@](C(=O)OC)(c3cc4c(cc3OC)N(C)[C@H]3[C@](O)(C(=O)OC)[C@@H](C(=O)OC)[C@@]5(CC)C=CCN6CC[C@@]43[C@@H]65)C2)C1	/	/	/	/	.	/
Cc1cc(C(=O)COC(=O)c2ccccc2NCCO)c(C)n1CC1CCCO1 (configuration not stated)	.	.	89	112	/	.
O=C(Nc1cc(C(F)(F)F)ccc1N1CCOCC1)c1ccc2ccccc2n1	.	.	23	.	.	.
O=C(NNc1c2ccccc2nc2ccccc12)c1cccc(O)c1	.	.	.	.	.	.
CC(=O)c1cc(NC(=O)c2cccc(C(F)(F)F)c2)c(=O)oc1C	.	35µM	.	.	.	.
CCNC(=S)NNC(=O)c1cc(-c2cccc(C)c2)nc2ccccc12	?	.	21	.	?	.
CCCOc1cccc(C(=O)N/N=C/c2ccoc2)c1	.	.	31	.	/	.
O=c1[nH]nc(N=Nc2c(O)[nH]c3ccc(F)cc23)c(=O)[nH]1	/	/	/	/	/	.
Cc1cc2nc(-c3cccc(NC(=O)c4ccc(Br)o4)c3)oc2cc1C	.	.	41	.	.	.
Cc1nn2c(C)c(C(=O)N3CCN(c4ccccc4)CC3)cnc2c1-c1ccccc1	/	?	/	/	/	.
O=C(Nc1ccccc1Cl)c1ccc(=O)[nH]n1	.	.	.	.	.	.
Cc1cc(-c2ccc(C(C)C)c(S(=O)(=O)Nc3ccccn3)c2)on1	.	.	29.2	23.7	?	.
NNC(=O)c1ccc(CSc2cccc3cccnc23)cc1	.	.	23.1	.	.	.
CCOC(=O)c1cnc2c(ccc3ccccc32)c1Nc1cccc(Cl)c1	/	.	/	/	/	.
CN1CCN(c2ccc(NC(=O)c3ccccc3Br)cc2)CC1	.	.	18	+	.	.
COc1ccc(OCC(=O)Nc2cc(-c3ccccc3F)nn2-c2ccccc2)cc1	/	.	/	/	/	.
CC1CN(c2ccccn2)C(C)CN1C(=S)Nc1ccccc1 (configuration not stated)	/	/	/	/	/	.
Cn1cccc1C(=O)C(=O)Nc1ccc(F)c(F)c1	.	.	45	82	.	.
O=C(Cc1ccccc1)Nc1cccc(-c2nc3cccnc3s2)c1	/	.	/	/	/	.
CCOC(=O)c1ccc(NC(=O)Cn2nnc(-c3ccccc3F)n2)cc1	.	.	.	.	.	.
O=C(CC(Nc1ccc(Cl)cc1)C(=O)O)c1ccccc1 (configuration not stated)	?	0.708µM	54.3	42.2	.	.
C=C1c2ccccc2NC(=O)N1c1ccc(OC)cc1	.	.	12	.	.	.
SMILES	LmPK inh	Sm TGR inh	Cycloheximide cs	Shiga inhibitor	FBPA Giardia inh	TbPYK inhibitor
[O-]/[N+](=C/c1cccnc1)c1ccc(Br)cc1	.	.	37.0	93.5	.	.
CC(C)(C)Nc1nc2cc([N+](=O)[O-])ccc2o1	.	.	17	48	.	.
Cc1ccc(Nc2nc(CSc3nnc(-c4ccccc4C)n3C)cs2)cc1	.	.	45	80	.	.
Cc1[nH]n(C(N)=S)c(=O)c1N=Nc1ccc2ccccc2c1	.	?	45	93	.	.
O=C(Nc1ccc(F)cc1F)NC1CC1	.	.	.	.	.	.
C(=N\N1CCN(c2ccccn2)CC1)/c1ccco1	.	.	22.3	43.7	.	.
COc1cccc(/C(O)=C2/C(=O)C(=O)N(Cc3ccco3)C2c2ccncc2)c1 (configuration not stated)	.	28µM	.	.	.	.
Cc1ccc(NC(=O)N2CCCC(c3ccccc3)C2)cc1 (configuration not stated)	.	.	22	.	.	.
O=C(Nc1ccc(Cl)cc1C(F)(F)F)c1ccc(Cl)cc1	.	.	16	.	.	.
O=C(CSc1nc2ccc([N+](=O)[O-])cc2[nH]1)c1ccc2ccccc2c1	.	.	.	.	.	.
CN(CCCNC(=O)c1cc2c(Cl)nc3ccccc3c2s1)Cc1ccccc1	.	20µM!	.	.	.	.
O=C(Cc1ccc(Cl)cc1)Nc1ccc(NC(=O)c2ccccc2)cc1	.	.	.	.	.	.
